Source: PubChem BioAssay (NCI)
About 83,000 compounds went through this panel and 20% of them were active in at least one assay; those are over-represented in the sample as a whole.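 Compound tested at a single concentration for 48 hours in 96-well plates; a percent growth value below 10 was scored as active.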 A number with no mark means an inactive call. Calls of active or inactive are those of the source.

Experiments:
Experiment in all cases: NCI-60 one-dose screen, 48 h (100 = growth as untreated, 0 = no growth, -100 = all killed)
Conditions in all cases: 10 µM unless noted
HCT-15 colon = system: HCT-15 colon
HT29 colon = system: HT29 colon
SNB-75 CNS = system: SNB-75 CNS
SNB-19 CNS = system: SNB-19 CNS
U251 CNS = system: U251 CNS
PC-3 prostate = system: PC-3 prostate
SK-MEL-5 melanoma = system: SK-MEL-5 melanoma
UACC-62 melanoma = system: UACC-62 melanoma
LOX IMVI melanoma = system: LOX IMVI melanoma
SK-MEL-28 melanoma = system: SK-MEL-28 melanoma
EKVX NSCLC = system: EKVX NSCLC
SN12C renal = system: SN12C renal
UO-31 renal = system: UO-31 renal
TK-10 renal = system: TK-10 renal
ACHN renal = system: ACHN renal
CAKI-1 renal = system: CAKI-1 renal
CCRF-CEM leukemia = system: CCRF-CEM leukemia
MOLT-4 leukemia = system: MOLT-4 leukemia
A498 renal = system: A498 renal

| SMILES | growth (HCT-15 colon) | growth (HT29 colon) | growth (SNB-75 CNS) | growth (SNB-19 CNS) | growth (U251 CNS) | growth (PC-3 prostate) | growth (SK-MEL-5 melanoma) | growth (UACC-62 melanoma) | growth (LOX IMVI melanoma) | growth (SK-MEL-28 melanoma) | growth (EKVX NSCLC) | growth (SN12C renal) | growth (UO-31 renal) | growth (TK-10 renal) | growth (ACHN renal) | growth (CAKI-1 renal) | growth (CCRF-CEM leukemia) | growth (MOLT-4 leukemia) | growth (A498 renal) |
| --- | --- | --- | --- | --- | --- | --- | --- | --- | --- | --- | --- | --- | --- | --- | --- | --- | --- | --- | --- |
| CSc1nc2ncncc2[nH]1 | 101% | 99.4% | 86.7% | 100% | 101% | 106% | 101% | 104% | 97.5% | 75.1% | 91.2% | 91.4% | 90.7% | 102% | 104% | 621% | 97.7% | 95% | – |
| COC(=O)CNC(=O)[C@@H](OC)[C@@H]1Cc2cc3cc(OC4CC(OC5CC(O)C(O)C(C)O5)C(O)C(C)O4)c(C)c(O)c3c(O)c2C(=O)[C@H]1OC1CC(OC2CC(OC3CC(C)(O)C(O)C(C)O3)C(O)C(C)O2)C(O)C(C)O1 (stereo not given in full) | 31.5% | 3.78% (active) | -51.7% (active) | 9.4% (active) | 9.93% (active) | 12.9% | -44.6% (active) | -65.2% (active) | -15.5% (active) | -17.2% (active) | 20.2% | 13.7% | 10.9% | 21% | -1.39% (active) | 43.5% | 18% | -2.56% (active) | – |
| Cn1ncc(Cl)c1-c1cc(C(=O)N[C@H](CN)Cc2cccc(F)c2)sc1Cl | 16.9% | 0.334% (active) | -46.2% (active) | 9.05% (active) | -45.2% (active) | 9.61% (active) | -96.1% (active) | -19.5% (active) | -51.9% (active) | -72.7% (active) | 38.5% | 29.5% | -10.1% (active) | 8.77% (active) | 18.7% | 11% | 6.1% (active) | -14.5% (active) | – |
| Cc1nc(-c2cn3c(n2)-c2ccc(-c4cnn(C(C)(C)C(N)=O)c4)cc2OCC3)n(C(C)C)n1 | 30.8% | 10.5% | -5.53% (active) | 30.8% | 23.5% | 23.5% | 8.62% (active) | -22.6% (active) | 11.6% | 9.16% (active) | 36.1% | 25.7% | 5.32% (active) | 8.61% (active) | 15.9% | 21.1% | 26.4% | 15.2% | – |
| CCOc1ccc(N=C(C)Nc2ccc(OCC)cc2)cc1 | 92.1% | 109% | 80.5% | 99.2% | 108% | 93.2% | 109% | 104% | 102% | 113% | 109% | 102% | 82.3% | 108% | – | 122% | 88% | 93.8% | 100% |
| CC(C)[C@@H]1CC[C@@H]2[C@@H]1[C@H](OC(=O)/C=C/c1ccccc1)[C@]1(C(C)C)C[C@@H](OC(=O)CO)[C@@]2(C)O1 | 78% | 75% | 38.1% | 99% | 74.3% | 30% | 81.2% | 84.3% | 81% | 104% | 63% | 49.7% | 3.86% (active) | 94.9% | 17% | 65.5% | 77.1% | 58.4% | – |
| C#Cc1cccc(Nc2ncnc3cc4c(cc23)OCCOCCOCCO4)c1 | 68.8% | 57% | 57.7% | 60.9% | 57% | 57.3% | 58.1% | 32.9% | 51% | 57.6% | 42.5% | 42% | 27.2% | 7.84% (active) | 16.3% | 28.4% | 73.3% | 53.3% | 24.1% |
| Cn1ncc(Cl)c1-c1cc(C(=O)N[C@H](CN)Cc2ccc(F)c(F)c2)oc1Cl | 6.57% (active) | -11.7% (active) | -86.4% (active) | 2.29% (active) | -86.5% (active) | -25% (active) | -96.2% (active) | -78.5% (active) | -88.8% (active) | -77.1% (active) | 6.1% (active) | 16.5% | -19.8% (active) | -91% (active) | 4.47% (active) | -34.2% (active) | 3.82% (active) | -4.62% (active) | – |
